The whole screen tested about 59,000 compounds, of which about 6,500 (11%) were called active. Not shown: some 15% with an inconclusive outcome. No stated cut-off is given here; in the data, active means max dye-equivalent concentration above about 10 nM; inconclusive means mostly about 1.1 nM to 9.6 nM; inactive means weaker than that. Many of the other results were omitted from the sample, so actives are more common in it than they were.

The nature of this assay: qHTS Assay for Spectroscopic Profiling in A350 Spectral Region. To be noted: Compound autofluorescence, 340/450 nm, Alexa 350 dye-equivalents; active compounds read high. Background: In qHTS, concentration-response curves come from the screen itself.
Consider `Nc1nc2c(ncn2[C@H]2CC[C@@H](CO)O2)c(=O)n1C(=O)c1ccccc1`, for which the max dye-equivalent concentration entry was “inactive”. As to `CC(C)C(NC(=O)OCc1ccccc1)C(=O)OCC(=O)N1C(C)CCCC1C` (configuration not stated), the max dye-equivalent concentration was 48 nM (active). The entry for `Cn1c(CNc2nc(-c3ccccc3)cs2)nnc1SCC(=O)c1ccccc1` is “inactive”; for `CCOC(=O)c1[nH]c2ccc(OC)cc2c1NC(=O)CCN1CCN(Cc2ccccc2)CC1` it is 64 nM (active). On to `O=C(NCc1ccc(Cl)cc1)c1cc2c(nc3sccn32)s1`, for which the max dye-equivalent concentration result is “inactive”.

For `COCCCNC(=O)c1ccc2c(c1)ncn2-c1ccccc1OC`, the max dye-equivalent concentration result was “inactive”. The entry for `C[C@]1(O)CC[C@H]2[C@H]3CC=C4N5CCN=C5CC[C@@]4(C)[C@H]3CC[C@@]21C` is “inactive”. The entry for `CCn1c(=O)cc(SCC(=O)NCc2ccc3c(c2)OCO3)c2ccccc21` is “inactive”; for `CC1CN(C(=O)CN2C(=O)NC(C)(c3ccccc3)C2=O)CC(C)O1` (configuration not stated) it is “inactive”. The entry for `CC(C)(CSc1nncn1/N=C/c1ccco1)NS(=O)(=O)c1ccc(Cl)cc1` is “inactive”; for `COC(=O)COc1ccc2oc(=O)cc(C)c2c1` it is 28 nM (active); for `CCS(=O)(=O)n1nc(-c2ccccc2)nc1SCc1ccccc1` it is “inactive”.

In the case of `Cc1ccnc(SCCn2c(Br)nc3c2c(=O)[nH]c(=O)n3C)n1`, the max dye-equivalent concentration result is “inactive”. Take `CCn1nnc(NC(=O)c2c(OC)cccc2OC)n1`: the max dye-equivalent concentration result is “inactive”.

As for `CCOc1nc(-c2ccc(OC)cc2)ccc1-c1noc(-c2cc(OC)c(OC)c(OC)c2)n1`, the max dye-equivalent concentration was 81 nM (active). The entry for `COc1ccc(C(=O)Cn2nnc(-c3ccc(N4CCOCC4)cc3)n2)cc1OC` is “inactive”; for `CNC(=O)C1CC(=O)N(Cc2ccc3c(c2)OCO3)C(=Nc2ccc(F)cc2)S1` (configuration not stated) it is “inactive”; for `CCOc1ccc(CCNC(=O)C2CCN(c3ccc(N4CCOCC4)nn3)CC2)cc1OCC` it is 560 nM (active). With `O=C(Cn1cnc2c(cnn2-c2ccccc2)c1=O)NCc1ccccc1`, the max dye-equivalent concentration entry was “inactive”.

As to `CC(C)c1ccc(N2CC(C(=O)Nc3nccs3)CC2=O)cc1` (configuration not stated), the max dye-equivalent concentration entry is “inactive”. The figure for `O=c1c(-c2ccc(F)cc2)nc2cnc(N3CCNCC3)nc2n1Cc1cccs1` is 16 nM (active); for `O=C(O)c1nn(-c2ccc(Cl)cc2)c2c1C(=O)c1ccccc1C2=O` it is “inactive”; for `Cc1nc2ccccc2c(=O)n1CCCn1ccnc1` it is “inactive”. With `CCOc1ccc2[nH]c(=O)c(CN(CCCO)C(C)=O)cc2c1`, the max dye-equivalent concentration was 290 nM (active).

On to `CC(=O)C1=C(O)C(=O)N(c2ccc(S(N)(=O)=O)cc2)C1c1ccccc1F` (configuration not stated), for which the max dye-equivalent concentration was 23 nM (active). In the case of `COc1ccc(-c2n[nH]c(C)c2-c2ccc(OC)c(OC)c2)c(O)c1`, the max dye-equivalent concentration result is “inactive”.

Regarding `O=C(Cn1nnc2ccccc2c1=O)Nc1cc(C(F)(F)F)ccc1N1CCOCC1`, the max dye-equivalent concentration result is “inactive”. Turning to `CN(Cc1ccco1)c1cc(-c2ccccc2C(F)(F)F)ncn1`, the max dye-equivalent concentration entry is “inactive”. The entry for `COc1ccc(-n2c(C)nc3c(cnn3-c3ccccc3)c2=O)cc1` is “inactive”; for `N=c1c2c3c(sc2ncn1CCCN1CCOCC1)CCCCC3` it is “inactive”. On to `COc1ccc(C)cc1-n1nnnc1SCC(=O)c1cc(C)n(Cc2ccco2)c1C`, for which the max dye-equivalent concentration result is “inactive”. The entry for `O=c1c2cc3c(=O)n(CC4CCCO4)c(=O)c3cc2c(=O)n1CC1CCCO1` (configuration not stated) is “inactive”. As to `COc1ccc(-c2nc3n(c2Br)CCC3)cc1`, the max dye-equivalent concentration result was “inactive”. The entry for `CCn1c(SCC(=O)NCc2ccco2)nnc1-c1ccc(N)cc1` is “inactive”; for `Cc1nc(N2CCN(c3ncccn3)CC2)c2oc3ccccc3c2n1` it is “inactive”; for `O=C(CSc1nnc(-c2cccnc2)n1Cc1ccco1)c1ccc(Cl)cc1` it is “inactive”.

`CCOc1ccc2nc(N3CCCN(C(=O)Nc4ccccc4C)CC3)c(C#N)cc2c1`: the max dye-equivalent concentration is 16 nM (active).

Take `COc1cc(-c2noc(C3CCCN(S(=O)(=O)c4cccc(Cl)c4)C3)n2)cc(OC)c1OC` (configuration not stated): the max dye-equivalent concentration result is “inactive”. The figure for `COc1ccc(CNC(=O)c2cc3c(=O)n4ccccc4nc3n(CC3CCCO3)c2=N)cc1` (configuration not stated) is 290 nM (active). With `Cc1ccc(S(=O)(=O)Nc2ccccc2CNc2c(C)n(C)n(-c3ccccc3)c2=O)cc1`, the max dye-equivalent concentration entry was “inactive”. With `CCOC(=O)c1sc(NC(=O)c2cc(S(=O)(=O)N3CCOCC3)ccc2C)nc1C`, the max dye-equivalent concentration result was “inactive”. For `CC1CN(C2CCN(C(=O)COc3ccccc3)CC2)CC(C)O1` (configuration not stated), the max dye-equivalent concentration entry was “inactive”. Consider `COC(=O)COc1ccc(S(=O)(=O)N2CCOCC2)cc1`, for which the max dye-equivalent concentration entry is “inactive”.

In the case of `CCOC(=O)Nc1ccc2c(c1)N(C(=O)CN1CCN3CCCC3C1)c1ccccc1CC2` (configuration not stated), the max dye-equivalent concentration entry is “inactive”. Regarding `COCCCNC(=O)CCc1nc2cccnc2n1Cc1ccc(OC)cc1`, the max dye-equivalent concentration entry was “inactive”. For `COc1ccccc1NC(=O)CSc1nc2sc(C)c(C)c2c(=O)n1Cc1ccco1`, the max dye-equivalent concentration result is “inactive”. The entry for `Cc1ccc(-c2nc(COC(=O)c3c(C)noc3C)cs2)cc1` is “inactive”. Consider `COc1ccccc1-c1nc(N2CCN(C)CC2)c2ccccc2n1`, for which the max dye-equivalent concentration entry is “inactive”. With `CCOC(=O)C1=C(CNC2CCCCC2)NC(=O)NC1c1cc(C)ccc1C` (configuration not stated), the max dye-equivalent concentration entry is “inactive”. The figure for `N#C/C=C1\Sc2ccccc2C(=O)N1CC(=O)N1CCN(S(=O)(=O)c2ccccc2)CC1` is 15 nM (active); for `CCON=C1C(C)(C)C(C)(C)C(C)(C)C1(C)C` it is “inactive”. The entry for `CCOc1ccccc1NC(=O)CCN1CCN(S(=O)(=O)c2ccc(OC)cc2)CC1` is “inactive”. The figure for `COc1ccc(-c2nc3cnc(OC)nc3n(Cc3ccc(F)cc3)c2=O)cc1` is 12 nM (active). On to `CCC[C@H]1C(=O)N2C(N(C)C)=Nc3ccc(C)cc3N2C1=O`, for which the max dye-equivalent concentration result is “inactive”. The entry for `CC(=O)c1c(N)n(C)c(=O)n(C)c1=O` is “inactive”. Consider `COc1ccc(OCC(=O)N2CCN(C(=O)COc3ccccc3)CC2)cc1`, for which the max dye-equivalent concentration entry is “inactive”. The entry for `C=C(C)COc1ccc(-c2n[nH]c(C)c2-c2ccccc2OC)c(O)c1` is “inactive”; for `O=C(O)[C@@H](O)Cc1ccccn1` it is “inactive”; for `CC(C)(C)NCC[C@@H](O)c1cc(C(F)(F)F)nc2c(C(F)(F)F)cccc12` it is “inactive”. Turning to `CCOc1ccc2nc(NC(=O)CSc3nc4c(c(=O)n(C)c(=O)n4C)n3CC)sc2c1`, the max dye-equivalent concentration entry is “inactive”. With `CCOC(=O)c1c(C2CC2)csc1NC(=O)CSCc1c(C)noc1C`, the max dye-equivalent concentration result was “inactive”.

Consider `CCCC(=O)Nc1cccc(-c2cn3ccsc3n2)c1`, for which the max dye-equivalent concentration entry is “inactive”. The entry for `COc1ccc(S(=O)(=O)N2CCCCC2)cc1Br` is “inactive”. The entry for `O=C(Nc1nc2ccc(S(=O)(=O)N3CCCC3)cc2s1)C1CCCO1` (configuration not stated) is “inactive”. The entry for `CC(C)C[C@H](NC(=O)[C@@H]1O[C@H]1C(=O)O)C(=O)NCCCCN=C(N)N` is “inactive”; for `CCOC(=O)CSc1nncc2ccc(OC)c(OC)c12` it is “inactive”. Regarding `Cc1cccn2c(=O)c3cc(C#N)c(=NC(=O)c4cccnc4)n(CC4CCCO4)c3nc12` (configuration not stated), the max dye-equivalent concentration is 4000 nM (active). The figure for `CC(C)C(=O)N1CCN(c2nc(-c3ccccc3)c3c(c2C#N)CC(C)(C)OC3)CC1` is 200 nM (active); for `COc1ccc(CNC(=O)C2CCN(S(=O)(=O)N3CCOCC3)CC2)cc1` it is “inactive”. The entry for `CC12CCC(C(=O)N3CCN(c4ncccn4)CC3)(c3nc4ccccc4nc31)C2(C)C` (configuration not stated) is “inactive”; for `Cc1cc(C)c2c(c1)cc(C)c1nnc(SCC(=O)Nc3cc(C)on3)n12` it is “inactive”; for `CCC1=C(C(=O)OC)C(c2cc(OC)ccc2OC)C(C#N)=C(N)O1` (configuration not stated) it is “inactive”. `c1ccc(CSCCc2ccncc2)cc1`: the max dye-equivalent concentration result was “inactive”. The figure for `COc1ccc(-c2ccc(-c3noc(-c4ccncc4)n3)c(OC)n2)cc1` is 24 nM (active); for `CCC(CC)C(=O)Nc1cccc(C(=O)N2CCCC2)c1` it is “inactive”; for `O=C(Cn1c(=O)n(Cc2ccco2)c(=O)c2ccccc21)NCC1CCCO1` (configuration not stated) it is “inactive”. With `COC(=O)c1c(NC(=O)CSc2nc3c(c(=O)n(C)c(=O)n3C)n2C(C)C)sc(C)c1C`, the max dye-equivalent concentration result was “inactive”. Consider `COCCNc1nc(-n2nc(C)cc2C)nc2sc3c(c12)CCCC3`, for which the max dye-equivalent concentration is 1300 nM (active).

Regarding `O=C(CSc1nnc(-c2cccs2)n1-c1ccccc1)N1CCN(C(=O)c2ccco2)CC1`, the max dye-equivalent concentration entry was “inactive”.

For `N#Cc1ccc(CSc2nnc(-c3ccccn3)n2-c2ccc(Cl)cc2)cc1`, the max dye-equivalent concentration entry is “inactive”. The entry for `Clc1ccc(C(c2ccc(Cl)cc2)n2cc[n+](C[C@@H](OCc3ccc(Cl)cc3Cl)c3ccc(Cl)cc3Cl)c2)cc1` is “inactive”; for `CCn1c(CNc2ccc(OC)cc2)nnc1SCC(=O)c1ccc(OC)cc1` it is “inactive”. The figure for `O=C1CCC(C(=O)Nc2ccc(OC(F)F)cc2)N1` (configuration not stated) is 22 nM (active). The entry for `Cc1ccc(C(=O)N2CCCCCC2)cc1Br` is “inactive”. Take `Cc1cc(C(=O)Nc2c(C)n(C)n(-c3ccccc3)c2=O)cs1`: the max dye-equivalent concentration entry is “inactive”. The entry for `Cc1nc2nc[nH]n2c(=O)c1NC(=O)c1cccc(OCC(C)C)c1` is “inactive”. For `COc1cc(OC)cc(C(=O)Nc2ccc(-c3nc4ccccc4o3)c(O)c2)c1`, the max dye-equivalent concentration was 310 nM (active). The entry for `Nc1ncc(-c2cc3ccccc3oc2=O)s1` is “inactive”; for `N#Cc1ccccc1-c1ccc2ncnc(NCc3cccnc3)c2c1` it is “inactive”; for `CCc1c(C)sc(NC(=O)c2ccc(Br)o2)c1C(=O)OC` it is 190 nM (active). Consider `CC(C)OCCCNC(=O)C1CC(=O)N(C2CCCCCCC2)C1` (configuration not stated), for which the max dye-equivalent concentration entry was “inactive”. The figure for `Cc1nc2cnc(N3CCN(C)CC3)nc2n(C[C@H]2CCCO2)c1=O` is 59 nM (active); for `O=C(CSc1nc2[nH]ncc2c(=O)n1-c1ccccc1)N1CCCc2ccccc21` it is “inactive”. As for `C[C@H]1O[C@@H](CC(=O)O)Cc2c1c(O)c1c(O)cc(-c3cc(=O)c4c(=O)c5c(c(=O)c=4c3=O)C[C@H](CC(=O)O)O[C@@H]5C)c(O)c1c2O`, the max dye-equivalent concentration result is “inactive”.

In the case of `Cc1ccccc1OCCC(=O)Nc1c(C)n(C)n(-c2ccccc2)c1=O`, the max dye-equivalent concentration result was “inactive”. The figure for `COc1cccc(-c2nnc(N(C)C(=O)c3ccno3)s2)c1` is 32 nM (active).

Turning to `Cc1ccsc1C(=O)OCC(=O)c1cc2ccccc2o1`, the max dye-equivalent concentration entry was “inactive”. The entry for `CCOc1ccc(OCC)c(NC(=O)C2CCN(S(=O)(=O)c3c(C)noc3C)CC2)c1` is “inactive”; for `Cn1c(SCC(=O)c2cccs2)nnc1-c1ccco1` it is “inactive”. With `COc1ccc(-c2nn(-c3ccccc3)cc2C(=O)Nc2nc(CC(C)=O)ns2)cc1`, the max dye-equivalent concentration result was “inactive”. The entry for `Cc1ccc(-c2noc(-c3ccccc3C(=O)NCC3CCCO3)n2)cc1` (configuration not stated) is “inactive”. The entry for `CC(C)NC(=O)N1CC[C@@]2(CCCN(C(=O)c3cccc(F)c3)C2)C1` is “inactive”.

The values are drawn from PubChem BioAssay AID590 (National Center for Advancing Translational Sciences (NCATS), 2007).
